High-throughput results from PubChem BioAssay.
Only some compounds are listed: those with a hit (about 2.2% of all), similar ones and a draw of the others.
BaF3 tox – parental Ba/F3 viability inhibition as JAK2V617F counter-screen | CellTiter-Glo ATP luminescence | inhibition, % at 5.6 µM | 1.1% of 220,000 active | AID 1486;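 active means inhibition above a per-campaign cutoff, the mean inhibition of all tested compounds plus 3 SD, cut at about 27% in these data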
IEC-6 cytotox – kills IEC-6 intestinal cells in KLF5 counter-screen | IEC-6 cytotoxicity, luminescence viability | inhibition, % at 5 µM | 0.78% of 290,000 active | AID 1825
Ba/F3 V617F tox – loss of viability in JAK2V617F-driven Ba/F3 cells; 1.1% of 220,000 active; inhibition, % at 5.6 µM; Ba/F3 EpoR-JAK2V617F viability, ATP luminescence; AID 1446;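 active means inhibition above the campaign mean plus 3 SD over all tested compounds, cut at about 24% in these data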;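 further: cytokine-independent growth of Ba/F3 cells driven by EpoR plus mutant JAK2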
KLF5 inh – kruppel-like factor 5 inhibition; 0.23% of 290,000 active; inhibition, % at 5 µM; AID 1700; DLD-1 KLF5 promoter-luciferase reporter, luminescence;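 active means inhibition above a per-plate limit of that plate's mean compound inhibition plus 3 SD, cut at about 60% in these data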;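 further: higher means less KLF5 promoter-driven luciferase light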
APP transl inh – APP translation inhibition. inhibition, % at 2 µM. 0.82% of 190,000 active. AID 1285. SH-SY5Y APP 5'UTR-luciferase reporter, luminescence;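 active means inhibition above a set limit, derived from the sample mean plus 3 SD, cut at about 45% in these data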
aSyn UTR inh – 5' untranslated region of α-synuclein, MLPCN primary screen | 0.82% of 300,000 active | alpha-synuclein 5'UTR reporter, inhibitor activity | inhibition, % (tested at 7.5 µM); in the data active means inhibition above about 60%;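 further: H4 neuroglioblastoma cells stably carrying SNCA 5'UTR luciferase fusion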
IEC-6 cytotox cf – IEC-6 cytotoxicity, confirmation assay; shares compounds with IEC-6 cytotox; inhibition, % at 5 µM; IEC-6 rat intestinal epithelial viability, luminescence; 63% of 1,900 active
Numbers stand for hits; . = inactive; ? = inconclusive; / = not tested or not shown. Unless noted, no stated cut-off is given here; in the data, active means inhibition above about 22%; inactive means the rest.

SMILES	BaF3 tox	IEC-6 cytotox	Ba/F3 V617F tox	KLF5 inh	APP transl inh	aSyn UTR inh	IEC-6 cytotox cf
CCOc1ccccc1NC(=O)CCCNC(=O)Cn1cnc2sc(C)c(C)c2c1=O	/	.	/	.	/	.	/
O=C(CCn1c(=O)oc2ccccc21)N1CCN(c2ccccc2Cl)CC1	.	22.8	.	.	.	.	40.1
CCN(CC)c1ccc(/C=C/c2cccc[n+]2C)c(OC)c1	/	28.0	/	.	/	?	29.5
O=C(Nc1ccc(S(=O)(=O)N2CCOCC2)cc1)c1ccc([N+](=O)[O-])s1	/	/	/	/	/	.	/
O=C(CSc1cccc[n+]1[O-])Nc1ccccc1Oc1ccccc1	.	23.5	.	.	.	.	.
CC(=O)c1ccc(N(CC(=O)NC2CCCCC2)C(=O)c2csnn2)cc1	/	.	/	.	/	.	/
CCOc1ccc(S(=O)(=O)n2cc(F)c(=O)[nH]c2=O)cc1[N+](=O)[O-]	/	54.8	/	.	/	.	.
Cc1cccc(Nc2ncnc3ccc(Br)cc23)c1	.	42.4	.	.	.	.	41.9
CCc1cn([C@H]2C[C@H](O)[C@@H](CO)O2)c(=O)[nH]c1=O	.	.	.	.	.	.	/
COCCN(CC(=O)NCC1CCCO1)C(=O)CCC(=O)Nc1cc(C)ccn1 (configuration not stated)	.	.	.	.	.	.	/
CCN1CCN(c2ccc(NC(=O)c3ccc([N+](=O)[O-])o3)cc2Cl)CC1	48	70	76	.	94	126	45
c1ccc(CCNc2ccnc3cc4ccccc4cc23)cc1	42.8	87.1	53.5	.	.	116.7	43.3
Cc1ccc(NS(=O)(=O)c2ccc(-c3cnc(C4CC4)o3)cc2)c(C)c1	/	78.5	/	.	/	76.8	55.1
CC(=O)N1CCN(c2ccc(NC(=O)c3ccc([N+](=O)[O-])o3)cc2Cl)CC1	/	101	/	.	/	.	48
CCC(=O)N1CCN(c2ccc(NC(=O)c3ccc([N+](=O)[O-])o3)cc2Cl)CC1	60	67	88	.	92	77	63
O=C(COC(=O)c1cc(-c2cccc(Br)c2)nc2ccccc12)NCC1CCCO1 (configuration not stated)	.	.	.	.	.	.	/
CC(=O)c1c2c3c(c(Br)ccc3n(C)c1=O)C(=O)c1ccccc1-2	/	43.5	/	.	/	.	.
COc1ccc(CNC(=O)C(=O)NCC2CCCN2S(=O)(=O)c2ccccc2)cc1 (configuration not stated)	/	/	/	/	/	.	/
CC[n+]1c(/C=C/c2ccc(N(C)C)cc2)ccc2ccccc21	95.2	47.8	101.2	.	.	.	76.0
COc1ccc(NC(=O)c2c(N)no[n+]2[O-])cc1	.	32.7	.	.	.	.	28.4
COc1ccc(Cl)cc1NC(=O)CSc1nc(Nc2ccccc2)nc(N2CCOCC2)n1	/	30.4	/	.	/	.	.
O=C(Nc1ccc(-n2ccc(C(F)(F)F)n2)cc1)Nc1cccc(Cl)c1	63	23	54	.	/	.	48
COc1cccc2sc(Nc3nnc(-c4cccs4)o3)nc12	.	69.1	.	.	.	.	59.0
COC(=O)c1cc(C(=O)N2CCN(c3cccc(C)c3C)CC2)cc([N+](=O)[O-])c1	68.5	37.4	49.4	.	76.6	78.0	32.8
COc1cc2[nH]c(=S)nc(NCc3cccc(Cl)c3)c2cc1OC	/	26.9	/	.	/	.	.
SMILES	BaF3 tox	IEC-6 cytotox	Ba/F3 V617F tox	KLF5 inh	APP transl inh	aSyn UTR inh	IEC-6 cytotox cf
CCOC(=O)c1[nH]c2c(c1C)C(=O)CC(c1ccc(F)cc1)C2 (configuration not stated)	56.0	42.2	56.0	.	92.5	?	59.7
CCNc1nc(NC(C)(C)C)nc(N2CCCC2)n1	.	.	.	.	.	.	/
Cc1ccc2nc(N(CCCN(C)C)C(=O)c3ccco3)sc2c1	.	.	.	.	.	.	/
CCN(CC)S(=O)(=O)c1ccc(N2CCCCC2)c(C(=O)Nc2ccccc2N2CCOCC2)c1	.	.	.	.	.	.	/
C/C(=N\Nc1nc(C)cc(-c2ccccc2)n1)c1ccccc1	/	26.4	/	.	/	.	.
CC(C)C(CCNC1CCN(C)CC1)c1ccc(Cl)cc1 (configuration not stated)	/	36	/	.	/	.	57
CN(C)CCCN(C(=O)c1ccco1)c1nc2cc3c(cc2s1)OCO3	/	45	/	.	/	.	.
CC1=NN(c2nc3ccccc3[nH]2)C(=O)/C1=C/N(C)C	53	40	58	.	.	/	68
COc1ccc([N+](=O)[O-])cc1Nc1c2ccccc2nc2ccccc12	/	79.0	/	66.4	/	76.5	71.7
COc1ccc(C2CC(c3cccs3)=NN2C(=O)CSc2nc(=O)n3cc(C)ccc3n2)cc1 (configuration not stated)	/	/	/	/	/	.	/
Cc1cc(NC(=O)CCC(=O)N(CCC(C)C)C(C(=O)NCC2CCCO2)c2ccccc2C)no1 (configuration not stated)	/	.	/	.	/	.	/
c1ccc(N2CCN(Cc3cn4ccccc4n3)CC2)cc1	.	.	.	.	.	.	/
Oc1ccc(Br)cc1CNc1cccc2cccnc12	/	44.5	/	.	/	.	.
Oc1ccccc1OCC(O)c1ccccc1 (configuration not stated)	/	.	/	.	/	.	/
O=[N+]([O-])c1ccc(Cl)cc1NCCCN1CCOCC1	.	.	.	.	.	.	/
O=C(NC(=O)c1csnn1)Nc1ccccc1Cl	/	.	/	.	/	.	/
COc1ccc(NC(=O)/C(Cl)=C(/Cl)S(=O)(=O)Cc2ccccc2)cn1	31.2	30.6	72.8	.	76.9	.	47.3
Cc1oc2c(O)c(O)ccc2c(=O)c1-c1ccccc1	/	/	/	/	/	.	/
S=C(Nc1ccccc1)N1CCOCC1	.	.	.	.	.	.	/
COc1ccc(Cl)cc1S(=O)(=O)N1CCN=C1Cc1ccccc1	/	.	/	.	/	.	/
CCc1nnc(NC(=O)c2nc(S(=O)(=O)Cc3ccccc3)ncc2Cl)s1	/	34.0	/	.	/	.	.
COc1cc(C(=O)CCN2CCC(c3ccccc3)C2)cc(OC)c1OC (configuration not stated)	.	.	.	.	.	.	/
C=CCn1c(SCC(=O)c2cccs2)nc2sc(CC)cc2c1=O	.	30.4	.	.	.	.	36.1
CCCCN(CCCC)S(=O)(=O)c1ccc(C(=O)Nc2nnc(CSC)o2)cc1	.	.	.	.	.	.	/
CC(/C=N/NC(=O)c1n[nH]c2c1CCC2)=C\c1ccccc1	79.7	85.5	82.9	.	94.3	.	62.2
COc1cc2ncnc(NCc3cccc(F)c3F)c2cc1OC	/	35.4	/	.	/	.	28.2
Cc1ccc(-c2cnc(C3CC3)o2)cc1S(=O)(=O)Nc1ccccc1	/	37.8	/	.	/	.	46.6
COC(=O)c1c(NC(=O)c2ccc([N+](=O)[O-])o2)sc2c1CCN(C(C)C)C2	/	95.7	/	.	/	104.9	59.7
Cc1ccc(CCN2CC(C(=O)NCCCN3CCC(C)CC3)CC2=O)cc1 (configuration not stated)	/	.	/	.	/	.	/
CC(=O)N1N=C(c2ccccc2)CC1c1ccc2c(c1)OCO2 (configuration not stated)	/	.	/	.	/	.	/
